Compounds with a hit are over-represented: about 3.8% of the library has one in this group of screens.
Nrf2 block = inhibitors of Nrf2 signaling. A549 ARE-Fluc reporter, luciferase luminescence, 18-24 h. Potency, µM (highest dose often 46 µM), hits mostly inhibitors. hit rate 2.1% among 360,000. AID 504444; also: nearly all actives have a fitted effect of over 60% in size
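Two sequential reads on A549 ARE_Fluc cells exposed to compound for 18-24 h: a CellTiter-Fluor fluorescence read for viability, then a luciferase luminescence read for Nrf2/ARE activity.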
S2 tox = reduces viability in counter-screen for ATXN expression inhibitors. Potency, µM (doses to about 56.7 µM), most hits filed as cytotoxic. S2 cells (HEK-293 line with an ATXN2-luciferase reporter) viability, CellTiter-Fluor protease fluorescence, 24 h. hit rate 0.49% among 400,000; also: nearly all actives have a fitted effect of over 40% in size
TGFb inhibitor = blocks TGF-b signaling | HepG2 CAGA-GFP TGF-b/SMAD3 reporter, GFP fluorescence, 18 h; TGF-beta stimulated, 500 pg/mL final | Potency, µM (top dose mostly 46.1 µM), most hits filed as inhibitors | hit rate 1.2% among 410,000; also: nearly all actives have a fitted effect of over 65% in size
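First, reporter cells (HEPG2 CAGA-GFP) rested 2 h at 37 degrees C. Next, compounds were pinned in and TGF-beta added to 500 pg/mL final. After 18 h, GFP was imaged per cell and summed per well.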
ATXN2 expr inh = reduces ATXN2 reporter expression in HEK-293 cells. HEK-293 ATXN2-luciferase reporter, luminescence, 24 h. Potency, µM (top dose mostly 57 µM), hits mostly inhibitors. hit rate 0.72% among 360,000. AID 1745845; also: nearly all actives have a fitted effect of over 55% in size
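qHTS (up to 57 uM final) was run with 24 h compound exposure of reporter cells at 37 °C. Each well was multiplexed: SteadyGlo luminescence measured ATXN2-luciferase expression after a fluorogenic Gly-Phe-AFC viability readout (25 uM final).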
HepG2 tox = counter-screen for TGF-b inhibitors: cytotoxicity in HepG2 cells. HepG2 CAGA-GFP viability, ATP luminescence, 18 h. Potency, µM (top dose mostly 46.1 µM), usual class: cytotoxic. hit rate 0.76% among 410,000. AID 588856
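CellTiter-Glo luminescence gave cytotoxicity after 18 hours at 37 degrees C. The cells were HepG2 CAGA-GFP in 1% FBS DMEM, stimulated with 500 pg/mL TGF-beta after compound addition. %Activity was normalised to no-cell wells (complete cell-killing) and DMSO (no toxicity), and curves were fitted and classified.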
A549 tox = A549 cytotoxicity, counter-screen for Nrf2 inhibitors; AID 504648; hit rate 0.16% among 390,000; Potency, µM (titrated, usually from 46 µM), usual class: inhibitors; A549 ARE-Fluc cells, CellTiter-Fluor viability, 18-24 h
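Cytotoxicity counterscreen: CellTiter-Fluor fluorescence was measured in A549 ARE_Fluc cells after 18-24 h of compound exposure in a concentration series. The subsequent BugLite luminescent read reports ARE-luciferase activity.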
A number is an active result; ! = a repeat was not active; [ ] = another dose, or the depositor's remark. Calls follow the shape of the dose curve; as a rule, active = well fitted curve in the direction sought with a large enough effect; inconclusive = small, poorly fitted or top-dose-only effect, or another doubt; inactive = no such curve, though single readings can be large; an effect the other way counts as inactive or inconclusive.

How did CCCSc1ncc(Cl)c(C(=O)Nc2c(C(=O)c3ccc(C)cc3)oc3ccccc23)n1 do in these assays?
Nrf2 block: inactive; HepG2 tox: inactive; A549 tox: inactive

How did Cc1nc2c(C)c(C)c(C)c(C)c2nc1C do in these assays?
Nrf2 block: inactive; S2 tox: inactive; TGFb inhibitor: inactive; ATXN2 expr inh: inactive; HepG2 tox: inactive; A549 tox: inactive

Results for CNC(=O)c1ccsc1NC(=O)c1ccc(S(=O)(=O)N2CCCc3ccccc32)cc1 ?
Nrf2 block: 18µM; S2 tox: inactive; TGFb inhibitor: inconclusive; ATXN2 expr inh: inconclusive; HepG2 tox: inactive; A549 tox: inactive

Results for COc1ccc(CN2CCN(Cc3c[nH]c4ccccc34)CC2)c(OC)c1 ?
S2 tox: inactive; TGFb inhibitor: inactive; HepG2 tox: inactive

How did CC1C(c2ccccc2)N(C)C(c2ccccc2)CC1(O)c1ccccc1 (stereo unspecified) do in these assays?
Nrf2 block: inconclusive; S2 tox: inconclusive; TGFb inhibitor: inconclusive; ATXN2 expr inh: inconclusive; HepG2 tox: 22µM; A549 tox: inconclusive

What do the screens show for `CC(C)C[C@H](NC(=O)c1nc[nH]c1C(=O)NCc1ccc(CNC(=O)OC(C)(C)C)cc1)C(=O)OC(C)(C)C`?
Nrf2 block: inconclusive; S2 tox: inconclusive; TGFb inhibitor: inconclusive; ATXN2 expr inh: inactive; HepG2 tox: inactive; A549 tox: inactive

How did O=C(CN(C(=O)CNC(=O)c1cccs1)c1cccc(F)c1)NC1CCCC1 do in these assays?
Nrf2 block: inactive; S2 tox: inactive; TGFb inhibitor: inactive; ATXN2 expr inh: inactive; HepG2 tox: inactive; A549 tox: inactive

What do the screens show for `Cc1ccccc1OCC(=O)N/N=C/c1ccc([N+](=O)[O-])o1`?
Nrf2 block: inconclusive; S2 tox: inconclusive; TGFb inhibitor: 18µM; HepG2 tox: inactive; A549 tox: inactive

Results for CCn1c(SCC(=O)Nc2ccc(C(C)=O)cc2)nc2nc3c(cc2c1=O)CCCC3 ?
Nrf2 block: inconclusive; S2 tox: 28µM; TGFb inhibitor: inactive; ATXN2 expr inh: inconclusive; HepG2 tox: inactive; A549 tox: inconclusive

What do the screens show for `CN(Cc1ccc(Cl)cc1Cl)C(=O)c1cccc(S(=O)(=O)N2CCN(c3ccccc3)CC2)c1`?
Nrf2 block: inconclusive; S2 tox: inactive; TGFb inhibitor: inconclusive; ATXN2 expr inh: inactive; HepG2 tox: inactive; A549 tox: inactive

How did CCN(CC)c1ccc(C(=O)NNC(=O)CCNC(=O)c2ccccc2)cc1 do in these assays?
Nrf2 block: inactive; S2 tox: inactive; TGFb inhibitor: inactive; ATXN2 expr inh: inactive; HepG2 tox: inactive; A549 tox: inactive

What do the screens show for `CCc1ccc(NS(=O)(=O)c2ccc3[nH]cc(C(=O)NCC4CCCO4)c(=O)c3c2)cc1` (stereo unspecified)?
Nrf2 block: inactive; S2 tox: inactive; TGFb inhibitor: inconclusive; ATXN2 expr inh: inactive; HepG2 tox: inactive; A549 tox: inactive

How did O=C(Nc1ccccc1)C1=C[C@@H](c2ccc(Br)cc2)C[C@@H](OCc2ccc(CO)cc2)O1 do in these assays?
Nrf2 block: 18µM; S2 tox: inactive; TGFb inhibitor: inactive; ATXN2 expr inh: inactive; HepG2 tox: inactive; A549 tox: inactive

Results for COc1cc(C2NC(=O)c3ccccc3O2)cc(OC)c1OC (stereo unspecified) ?
Nrf2 block: inactive; S2 tox: inactive; TGFb inhibitor: inactive; ATXN2 expr inh: inactive; HepG2 tox: inactive; A549 tox: inactive

What do the screens show for `COc1cccc(-c2nc(SCC(=O)NC3CCCC3)c(-c3ccc(F)cc3)[nH]2)c1`?
Nrf2 block: 18µM; TGFb inhibitor: inconclusive; HepG2 tox: inactive; A549 tox: inconclusive

How did Cc1ccc(S(=O)(=O)NCc2ccccn2)c(C)c1C do in these assays?
Nrf2 block: inactive; S2 tox: inactive; TGFb inhibitor: inactive; ATXN2 expr inh: inactive; HepG2 tox: inactive; A549 tox: inactive

Results for c1ccc(-c2nc(N3CCN(c4ccccc4)CC3)nc(-n3ccnc3)n2)cc1 ?
Nrf2 block: 4.61µM; S2 tox: inactive; TGFb inhibitor: inactive; ATXN2 expr inh: inactive; HepG2 tox: inactive; A549 tox: inactive

Results for Cc1ccc(NC(=O)C2CCN(S(=O)(=O)c3ccc4c(c3)CCCC(=O)N4)CC2)c(Br)c1 ?
Nrf2 block: inactive; S2 tox: inactive; TGFb inhibitor: inactive; ATXN2 expr inh: inactive; HepG2 tox: inactive; A549 tox: inactive

What do the screens show for `Cc1cccc(-c2nc(CN3CCCC(C(=O)NC4CCCCC4)C3)c(C)o2)c1` (stereo unspecified)?
Nrf2 block: inconclusive; S2 tox: inactive; TGFb inhibitor: inconclusive; ATXN2 expr inh: inactive; HepG2 tox: inactive; A549 tox: inactive

How did CN(C)c1ccc(-c2cc(O)c3ncccc3c2)cc1 do in these assays?
Nrf2 block: inactive; S2 tox: inactive; TGFb inhibitor: inconclusive; ATXN2 expr inh: inconclusive; HepG2 tox: inactive; A549 tox: inactive

Results for CCC(=O)NC(c1ccc(C)cc1)c1cc([N+](=O)[O-])c2cccnc2c1O (stereo unspecified) ?
Nrf2 block: 23.1µM; S2 tox: inactive; TGFb inhibitor: inconclusive; ATXN2 expr inh: inconclusive; HepG2 tox: inactive; A549 tox: inactive

What do the screens show for `CCN(CC)CCCNC(=O)c1ccc2c(c1)sc1nc(-c3ccc(C)cc3)cn12`?
Nrf2 block: inactive; TGFb inhibitor: inactive; HepG2 tox: 6.3µM; A549 tox: inactive

Results for COc1ccc(C2c3c(n(Cc4ccccc4)cnc3=N)Oc3ccc4ccccc4c32)cc1OC (stereo unspecified) ?
Nrf2 block: inactive; A549 tox: inactive

What do the screens show for `CCN(Cc1nc2ccccc2c(=O)[nH]1)C(=O)c1ccc(C)c(NC(=O)c2ccco2)c1`?
Nrf2 block: 16µM; S2 tox: inactive; TGFb inhibitor: inactive; HepG2 tox: inactive; A549 tox: inactive

What do the screens show for `CN(C)NC(=S)NC1CCS(=O)(=O)C1` (stereo unspecified)?
Nrf2 block: inactive; S2 tox: inactive; TGFb inhibitor: inactive; ATXN2 expr inh: inactive; HepG2 tox: inactive; A549 tox: inactive

Results for CCN(CC)CCCN=C1N[C@@H](c2cccc(F)c2)C(C(=O)OC)=C(C)N1Cc1ccccc1 ?
Nrf2 block: inactive; S2 tox: 25.1µM; TGFb inhibitor: inconclusive; ATXN2 expr inh: 22.4µM; HepG2 tox: inactive; A549 tox: inconclusive

What do the screens show for `O=C(N/N=C\c1cn[nH]c1-c1ccc(Cl)cc1)c1cccs1`?
Nrf2 block: inactive; S2 tox: inactive; TGFb inhibitor: 10µM; HepG2 tox: inactive; A549 tox: inconclusive

How did COc1ccc(-n2c(SCC#N)nnc2-c2ccc(NS(=O)(=O)c3ccc(C)cc3)cc2)cc1 do in these assays?
Nrf2 block: 10µM; S2 tox: inactive; TGFb inhibitor: inactive; ATXN2 expr inh: inactive; HepG2 tox: inactive; A549 tox: inactive

Results for CCOc1ccc(S(=O)(=O)Nc2cccc(OC)c2)c2cccnc12 ?
Nrf2 block: 14.6µM; S2 tox: inactive; TGFb inhibitor: inactive; ATXN2 expr inh: inactive; HepG2 tox: inactive; A549 tox: inactive
